The source of these data is PubChem BioAssay AID1233 (SRMLSC, 2008).

Potency and affinity values are given separately. Active and inactive are the calls of the source.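 Rule for the calls: active = a dose-response curve fit returns a half-maximal inhibitory concentration, extrapolated values included; inactive = the fit returns no such concentration.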

The assay has as its target HMG-CoA reductase [Enterococcus faecalis] (UniProt Q9FD70). Put plainly: class II HMG-CoA reductase inhibition potency – biochemical, Enterococcus faecalis, confirmation (AID 1233).

In the case of `CCCn1c(=S)[nH]c2ccccc2c1=O`, the call was inactive.
Next, `Cc1cc(=O)[nH]c(N/N=C/c2ccc(N(C)C)cc2)n1`: “inactive”; `Cc1ccccc1NC(=S)NCc1ccc2c(c1)cc(C)n2C`: “inactive”.
